{"source": "PubChem BioAssay (NCI)", "note": "This is part of a sample that, as a whole, favours compounds with a hit. Of some 83,000 tested, about 20% had one in any assay.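 Growth was measured after 48 h exposure to one concentration of compound in 96-well plates. Values under 10 count as active.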 Values without a mark were called inactive. Active and inactive are the calls of the source."}
{"system": "UACC-62 melanoma", "experiment": "NCI-60 one-dose screen, 48 h (100 = growth as untreated, 0 = no growth, -100 = all killed)", "settings": "10 µM unless noted", "description": "Growth inhibition of the UACC-62 human tumor cell line is measured as a screen for anti-cancer activity. Cells are grown in 96 well plates and exposed to the test compound for 48 hours. Compounds are tested at a single concentration, which is 10^-5 M for most compounds. The reported endpoint is percent growth (GI% or GIPRCNT), where numbers from 0 - 100% represent growth inhibition, and numbers from -100% - 0 represent cell death. For example, a value of 40 represents 60% growth inhibition. A value of 0 means no net growth occurred over the course of the experiment. A value of -40 indicates 40% of cells at the beginning of the experiment died by the end of the experiment. A value of -100 means all cells are dead at the end of the experiment.\nNCI-60 Human Tumor Cell Lines Screen was performed using the standard one-dose NCI protocol, which is described in more detail at https://dtp.cancer.gov/discovery_development/nci-60/default.htm.\nCompounds with GIPRCNT values below 10 were considered active. Activity score was based on GIPRCNT using the following formula: […]\nScore is 0 for GIPRCNT values of 100 or above, 50 for GIPRCNT values of 0, and 100 for GIPRCNT values of -100."}
{"compound": "C=C(C)[C@@H]1CC[C@]2(C(=O)O)CC[C@]3(C)[C@H](CC[C@@H]4[C@@]5(C)CCC(NC(=O)c6cccc(OC(C)=O)c6OC(C)=O)C(C)(C)[C@@H]5CC[C@]43C)[C@@H]12", "note": "(stereo not given in full)", "growth": "-38.3% (active)"}
{"compound": "Cc1ccc(-c2nc(N3CCCNCC3)c3oc(-c4ccc(C)cc4)nc3n2)cc1", "growth": "92%"}
{"compound": "CC(=O)N1N=C(c2ccc(Nc3nc(Nc4ccccc4)nc(Nc4ccccc4)n3)cc2)CC1c1ccccc1", "note": "(stereo not given)", "growth": "91%"}
{"compound": "COc1ccc(\\C=N/N=C(N)/C(N)=N\\N=C/c2ccc(OC)cc2)cc1", "growth": "104%"}
{"compound": "Nc1ncnc2c1C(c1ccc(Br)cc1)c1sc3c(F)cccc3c1O2", "note": "(stereo not given)", "growth": "80.1%"}
{"compound": "Cc1c2cnccc2c(C)c2c1c1cc(C#N)ccc1n2C", "growth": "-52.6% (active)"}
{"compound": "CCSc1nc2scc(C)c2c(=O)[nH]1", "growth": "94.1%"}
{"compound": "CCN(CC)CC(O)COc1c(Br)c(Br)c(Br)c2c1OC(C)(C)C2", "note": "(stereo not given)", "growth": "-43.7% (active)"}
{"compound": "CC(=O)c1c(C)nc2ccccc2c1/C=C/c1ccc(F)cc1", "growth": "74.9%"}
{"compound": "O=c1scc(-c2ccc(C(F)(F)F)cc2)s1", "growth": "84.1%"}
{"compound": "CN(C)CC(C)(C)C(=O)/C=C/c1ccccc1", "growth": "-73.6% [25 µM] (active)"}
{"compound": "Nc1ncnc2c1N=C(c1ccc(Br)cc1)CC(c1cccc(Nc3ccnc4cc(C(F)(F)F)ccc34)c1)N2", "note": "(stereo not given)", "growth": "74.3%"}
{"compound": "N=C(N)c1ccc(-c2ccc(-c3ccccc3)o2)cc1", "growth": "-70% (active)"}
{"compound": "COc1ccc(C2=C(Br)C(=O)c3nc(C)ccc3C2=O)cc1", "growth": "88.5%"}
{"compound": "CC1CCN(CCOc2ccc(CNc3ccc4nc(CCC5CCCCC5)[nH]c4c3)cc2)CC1", "growth": "56.8%"}
{"compound": "COc1ccc(C(C)=O)cc1S(=O)(=O)Nc1c(N)nc(SC)[nH]c1=O", "growth": "97.1%"}
{"compound": "N#CC1=C(N)Oc2c(sc3c(Br)cccc23)C1c1ccc(Cl)cc1", "note": "(stereo not given)", "growth": "10.3%"}
{"compound": "COc1cc(-c2nc3sccn3c2-c2ccnc(NCCNS(=O)(=O)c3ccccc3)n2)ccc1F", "growth": "25.8%"}
{"compound": "Oc1ccc(Cl)cc1/C=N\\NC(=S)N/N=C/c1cc(Cl)ccc1O", "growth": "3.04% (active)"}
{"compound": "COC12C=C/C(=C(/C(=O)OCc3ccncc3)C(=O)CCCCCCCCC3(OC)C=C/C(=C(/C(=O)OCc4ccncc4)C(=O)CCCCCCCC1)O3)O2", "growth": "-63% (active)"}
{"compound": "CCN(CC)CCCCCNc1cc(OC(=O)c2ccc(Cl)cc2)cc2cccnc12", "growth": "98%"}
{"compound": "c1csc(-c2ccc(CNc3c4ccccc4nc4ccccc34)cc2)c1", "growth": "64.5%"}
{"compound": "O=C(CN1CCCCC1)Nc1nc(-c2cc3ccccc3oc2=O)cs1", "growth": "91.7%"}
{"compound": "Ic1ccc(OCCCCn2ccnc2)cc1", "growth": "40.6%"}
{"compound": "COc1ccc(CNc2c3ccccc3nc3ccccc23)cc1", "growth": "55.8%"}
{"compound": "O=C(CN1C(=O)S/C(=C\\c2ccccc2)C1=O)Nc1ncc(Cc2ccccc2Cl)s1", "growth": "85.6%"}
{"compound": "CCn1cc(C(=O)O)c(=O)c2cc(F)c(N3CCN(CC(=O)Nc4ccc(S(=O)(=O)Nc5nccc(C)n5)cc4)C(C)C3)c(F)c21", "note": "(stereo not given)", "growth": "94.2%"}
{"compound": "COc1cc(C2CC(c3ccc(Nc4nc(Nc5ccc(Cl)cc5)nc(Nc5ccc(Cl)cc5)n4)cc3)=NN2C(C)=O)cc(OC)c1OC", "note": "(stereo not given)", "growth": "90.1%"}
{"compound": "COC(=O)CC[C@H](C)[C@H]1CC[C@H]2[C@@H]3CC[C@@H]4CC5(CC[C@]4(C)[C@H]3CC(=O)[C@]12C)Nc1ccccc1NC5=NC(C)(C)C", "note": "(stereo not given in full)", "growth": "57.9%"}
{"compound": "COc1ccc(Nc2nc(-c3cc(O)c(C)c(C)c3O)cs2)cc1", "growth": "68.9%"}
{"compound": "O=C(NCCNc1nccc(Nc2ccc(S(=O)(=O)Nc3ccccn3)cc2)n1)c1cccc([N+](=O)[O-])c1", "growth": "100%"}
{"compound": "Cc1c[n+](Cc2ccc3ccccc3c2)cn1Cc1ccc2ccccc2c1", "growth": "-30.5% (active)"}
{"compound": "O=C(CSc1nc2ccc([N+](=O)[O-])cc2[nH]1)Nc1ccc([N+](=O)[O-])cc1", "growth": "2.77% (active)"}
{"compound": "CCOC(=O)n1cc(-c2nonc2-c2cn(C(=O)OCC)c3ccc(Br)cc23)c2ccccc21", "growth": "58.7%"}
{"compound": "Cc1ccc(Nc2cc(N)nc(N)n2)cc1Cl", "growth": "90.8%"}
{"compound": "CC(C)c1ccc(Cc2cnc(NC(=O)c3cc(Br)cs3)s2)cc1", "growth": "42.5%"}
{"compound": "Cn1c(=O)cc2c3c(c(NCCCO)ccc31)C(=O)c1ccccc1-2", "growth": "40.4%"}
{"compound": "CCOC(=O)[C@@H]1CSC(CC)=C(C(=O)O)N1", "growth": "94.4%"}
{"compound": "O=C(OC(CO)C(=O)NC12CC3CC(CC(C3)C1)C2)c1ccc(Cl)cc1", "note": "(stereo not given)", "growth": "96.6%"}
{"compound": "C=C1C(=O)O[C@H]2[C@H]1CC/C(COC(=O)/C=C\\C(=O)NCc1ccc(Cn3c(=O)sn(CCI)c3=O)cc1)=C\\CC[C@@]1(C)O[C@@H]21", "growth": "55.4%"}
